PubChem BioAssay (EPA / NIEHS)
Several values for one entry are separate records, joined by “and”; a condition that tells them apart may be missing. Identical values can stand only once. Records with an inconclusive call do not appear. Where a structure was tested more than once in an assay, its records may differ in their call. Activity calls are given as the source filed them. The calls were made as follows, unless noted: active = hit-call score of the fitted dose curve at least 0.9, where 1 is the maximum; inconclusive = response in the unintended direction; inactive = score below 0.9.

Experiments:
[1] = biological target: Cellular tumor antigen p53 (Homo sapiens) (UniProt P04637); test: TOX21_p53_BLA_p2_ratio: Tox21 HCT-116 p53 Agonism Beta-lactamase Assay, Ratio, Phase 2 (AID 2283592)
Chain of Cellular tumor antigen p53 (Homo sapiens) (P04637 whole entry, looked up): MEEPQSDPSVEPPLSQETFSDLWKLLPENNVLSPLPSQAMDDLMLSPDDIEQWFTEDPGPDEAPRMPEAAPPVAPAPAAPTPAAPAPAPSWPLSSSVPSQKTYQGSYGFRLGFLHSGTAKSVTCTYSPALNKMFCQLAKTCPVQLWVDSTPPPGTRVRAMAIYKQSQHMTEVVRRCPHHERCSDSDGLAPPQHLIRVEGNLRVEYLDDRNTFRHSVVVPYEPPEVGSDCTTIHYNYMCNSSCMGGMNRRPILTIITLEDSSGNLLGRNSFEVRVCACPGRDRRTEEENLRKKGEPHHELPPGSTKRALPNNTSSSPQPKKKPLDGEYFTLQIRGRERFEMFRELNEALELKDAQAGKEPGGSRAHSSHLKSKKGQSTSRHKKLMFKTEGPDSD
In short: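 Human colon HCT116 cells with an inducible p53 beta-lactamase reporter are exposed to test chemicals for 16 h at 37C. Reporter induction is read as the 460/530 nm emission ratio after CCF4-AM loading, normalized to DMSO.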

[2] = biological target: Cellular tumor antigen p53 (Homo sapiens) (UniProt P04637); test: TOX21_p53_BLA_p3_ratio: Tox21 HCT-116 p53 Agonism Beta-lactamase Assay, Ratio, Phase 3 (AID 2283596)
In short: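 HCT116 p53-bla cells (4000/well) given compound in DMSO (217-fold dilution) after 5 h, incubated 16 h at 37C. CCF4-AM substrate 2 h at room temperature; 460/530 nm emission ratio, gain fitted against DMSO.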

[3] = biological target: Cellular tumor antigen p53 (Homo sapiens) (UniProt P04637); test: TOX21_p53_BLA_p5_ratio: Tox21 HCT-116 p53 Agonism Beta-lactamase Assay, Ratio, Phase 5 (AID 2283599)
In short: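 Beta-lactamase reporter ratio (blue 460 nm over green 530 nm, 405 nm excitation) after 2 h CCF4-AM loading, in HCT-116 cells exposed 16 h at 37 C to compounds pinned at 217-fold dilution. Increases relative to DMSO baseline scored.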

[4] = biological target: Cellular tumor antigen p53 (Homo sapiens) (UniProt P04637); test: TOX21_p53_BLA_p4_ratio: Tox21 HCT-116 p53 Agonism Beta-lactamase Assay, Ratio, Phase 4 (AID 2283601)
In short: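 Signal is the blue/green (460nm/530nm) ratio of cleaved versus uncleaved CCF4-AM substrate, read after 2 h substrate loading. Cells were HCT116 carrying the p53-responsive beta-lactamase reporter, dosed 16 h at 37C, 5% CO2; CellTiter-Glo measured in parallel.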

[5] = biological target: Thyroid hormone receptor alpha (Rattus norvegicus) + Thyroid hormone receptor beta (Rattus norvegicus) (UniProt P18113+P63059); test: TOX21_TR_LUC_GH3_Antagonist_Followup: Tox21 GH3 Thyroid Hormone Receptor Antagonism Luciferase Follow-Up Assay (AID 2283942)
In short: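 Confirmatory qHTS, antagonist mode: T3 (1.0 nM final) + test cpd, 15 conc, 92 uM–5nM final, GH3 rat pituitary line, 24 h, 37C. Luc reporter, RLU vs DMSO.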

THRB (gene 7068) = THRB (gene 7068) (UniProt P10828); test: TOX21_TRB_BLA_Antagonist_Followup_ratio: Tox21 Thyroid Hormone Receptor beta Antagonism Beta-lactamase (BLA) Follow-Up Assay, Ratio (AID 2283958)
Chain of THRB (gene 7068) (P10828 whole entry, looked up, the tested form may be a part): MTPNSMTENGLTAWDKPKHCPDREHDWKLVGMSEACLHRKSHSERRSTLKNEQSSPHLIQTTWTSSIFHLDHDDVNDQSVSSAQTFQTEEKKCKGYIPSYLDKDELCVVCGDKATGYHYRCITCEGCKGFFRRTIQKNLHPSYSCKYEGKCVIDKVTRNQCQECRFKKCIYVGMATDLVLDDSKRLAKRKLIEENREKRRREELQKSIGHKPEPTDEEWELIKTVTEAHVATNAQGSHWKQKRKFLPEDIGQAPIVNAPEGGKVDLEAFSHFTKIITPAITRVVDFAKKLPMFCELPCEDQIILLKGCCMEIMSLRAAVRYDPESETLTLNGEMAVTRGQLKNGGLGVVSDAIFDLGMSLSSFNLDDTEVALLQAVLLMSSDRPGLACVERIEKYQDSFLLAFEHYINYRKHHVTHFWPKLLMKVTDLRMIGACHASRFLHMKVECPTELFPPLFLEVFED
In short: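 GAL4-DBD/human TRβ-LBD fusion in GeneBLAzer UAS-bla HEK293T cells, 3,000 cells/well in phenol red-free DMEM with 2% charcoal-stripped FBS; compounds at 11 concentrations in triplicate, 18 h at 37C. CCF4-AM substrate 2 h, 460:530 nm ratio relative to DMSO.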

[6] = TOX21_TRB_BLA_Antagonist_Followup_viability: Viability Assessment in the Tox21 Thyroid Hormone Receptor beta Antagonism Beta-lactamase (BLA) Follow-Up Assay (AID 2283961)
In short: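 In the same wells as the reporter read, cell health was gauged by CellTiter-Glo ATP luminescence, with signal loss indicating reduced viability. Cells had been exposed to test compounds for 18 h.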

[7] = biological target: Retinoic acid receptor RXR-alpha (Homo sapiens) (UniProt P19793); test: TOX21_TR_RXR_BLA_Antagonist_Followup_ratio: Tox21 Thyroid Hormone Receptor beta Retinoid X Receptor alpha (RXRa) Antagonism Beta-lactamase (BLA) Follow-Up Assay, Ratio (AID 2283972)
Chain of Retinoic acid receptor RXR-alpha (Homo sapiens) (P19793 whole entry, looked up): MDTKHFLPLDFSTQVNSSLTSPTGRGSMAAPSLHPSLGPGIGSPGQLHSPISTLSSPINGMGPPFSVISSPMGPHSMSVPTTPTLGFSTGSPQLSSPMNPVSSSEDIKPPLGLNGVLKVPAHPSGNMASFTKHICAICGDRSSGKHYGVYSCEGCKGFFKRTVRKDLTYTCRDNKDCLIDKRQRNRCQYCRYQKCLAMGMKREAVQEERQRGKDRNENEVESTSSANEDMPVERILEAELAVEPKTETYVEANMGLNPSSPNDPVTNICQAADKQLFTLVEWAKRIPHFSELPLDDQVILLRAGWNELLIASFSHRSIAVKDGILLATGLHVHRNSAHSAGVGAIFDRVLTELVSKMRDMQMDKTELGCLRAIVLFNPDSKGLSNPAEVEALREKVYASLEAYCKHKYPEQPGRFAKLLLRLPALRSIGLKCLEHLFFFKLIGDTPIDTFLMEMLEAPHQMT
In short: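 Compounds were tested in triplicate at 11 concentrations on RXRa-bla HEK293T cells for 16 h. Substrate cleavage ratio, normalized to DMSO, gave the endpoint.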

[8] = TOX21_p53_BLA_p3_viability: Viability Assessment in the Tox21 HCT-116 p53 Agonism Beta-lactamase Assay, Phase 3 (AID 2283593);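 also: cells exposed to compound for 16 h before reading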
In short: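 Cellular ATP was quantified by CellTiter-Glo luminescence, read after 30 min at room temperature. Beforehand, HCT116 cells (4000/well) received compound 5 h post-seeding, 217-fold diluted from DMSO, then incubated 16 h at 37C.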

[9] = TOX21_p53_BLA_p4_viability: Viability Assessment in the Tox21 HCT-116 p53 Agonism Beta-lactamase Assay, Phase 4 (AID 2283597);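 also: hits lower the luminescence signal meaning cytotoxicity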
In short: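 Luminescent ATP readout (CellTiter-Glo, 30 min, room temperature) in the same wells as the p53 bla ratio. HCT116 cells were treated for 16 h at 37C with DMSO-dissolved compounds.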

[10] = TOX21_p53_BLA_p5_viability: Viability Assessment in the Tox21 HCT-116 p53 Agonism Beta-lactamase Assay, Phase 5 (AID 2283600)
In short: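 Seeded cells (4000/well) settle 5 h before compound addition. Plates then incubate 16 h at 37C, receive FRET substrate for 2 h, and finally CellTiter-Glo, with luminescence measured after a 30 min room-temperature incubation.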

[11] = CCTE_Harrill_HTTr_Viability_MCF7: CCTE's 6-hour Cell Viability Assessment for the High-Throughput Transcriptomics (HTTr) Platform, in MCF-7 cells cultured in DMEM + 10% fetal bovine serum, Harrill Lab (AID 2284010; active = hit-call score of the fitted dose curve at least 0.9, where 1 is the maximum; inactive = score below 0.9)
In short: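 Membrane integrity was scored by high-content imaging of propidium iodide dye exclusion after a 6 h exposure across an eight-point dilution series. Data were fitted bidirectionally relative to DMSO as negative control and baseline.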

[12] = CCTE_Harrill_HTTr_Apoptosis_MCF7: CCTE's 6-hour Apoptosis Assessment for the High-Throughput Transcriptomics (HTTr) Platform, in MCF-7 cells cultured in DMEM + 10% fetal bovine serum, Harrill Lab (AID 2284011; active = hit-call score of the fitted dose curve at least 0.9, where 1 is the maximum; inactive = score below 0.9)
In short: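 Apoptosis in MCF-7 cells grown in DMEM with 10% fetal bovine serum was scored after a six hour exposure by high content imaging of caspase-3/7 activation (CellEvent Caspase 3/7 Green), with DMSO serving as negative control and baseline.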

[13] = CCTE_Harrill_HTTr_CellCount_MCF7: CCTE's Cell Proliferation Assessment for the High-Throughput Transcriptomics (HTTr) Platform, Harrill Lab (AID 2284012);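 also: cells exposed to compound for six hours; intended direction is loss of nuclei count meaning fewer cells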
In short: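 MCF-7 cells were exposed for 6 h to an eight-point dilution series; Hoechst-labeled nuclei were counted by high content imaging. Curves were fitted bidirectionally against DMSO as negative control and baseline, with signal loss indicating reduced cell count.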

[14] = TOX21_PR_BLA_Followup_Agonist_viability: Viability Assessment in the Tox21 HEK293 Progesterone Receptor (PR) Agonism Beta-lactamase Follow-Up Assay (AID 2283935);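 also: signal loss means lower viability so actives are cytotoxic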
In short: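 PR-UAS-bla HEK293T cells in 2% charcoal-stripped FBS medium, compound added after 6 hr plating, 16 hr at 37C/5% CO2. After bla FRET read, CellTiter-Glo added; luminescence read after 30 min at room temperature; signal loss marks cytotoxicity.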

PGR (gene 5241) [15] = biological target: PGR (gene 5241) (UniProt P06401); test: TOX21_PR_LUC_Followup_Agonist: Tox21 HEK293 Progesterone Receptor (PR) Agonism Luciferase Follow-Up Assay (AID 2283937; active = hit-call score of the fitted dose curve at least 0.9, where 1 is the maximum; inactive = score below 0.9)
Chain of PGR (gene 5241) (P06401 whole entry, looked up): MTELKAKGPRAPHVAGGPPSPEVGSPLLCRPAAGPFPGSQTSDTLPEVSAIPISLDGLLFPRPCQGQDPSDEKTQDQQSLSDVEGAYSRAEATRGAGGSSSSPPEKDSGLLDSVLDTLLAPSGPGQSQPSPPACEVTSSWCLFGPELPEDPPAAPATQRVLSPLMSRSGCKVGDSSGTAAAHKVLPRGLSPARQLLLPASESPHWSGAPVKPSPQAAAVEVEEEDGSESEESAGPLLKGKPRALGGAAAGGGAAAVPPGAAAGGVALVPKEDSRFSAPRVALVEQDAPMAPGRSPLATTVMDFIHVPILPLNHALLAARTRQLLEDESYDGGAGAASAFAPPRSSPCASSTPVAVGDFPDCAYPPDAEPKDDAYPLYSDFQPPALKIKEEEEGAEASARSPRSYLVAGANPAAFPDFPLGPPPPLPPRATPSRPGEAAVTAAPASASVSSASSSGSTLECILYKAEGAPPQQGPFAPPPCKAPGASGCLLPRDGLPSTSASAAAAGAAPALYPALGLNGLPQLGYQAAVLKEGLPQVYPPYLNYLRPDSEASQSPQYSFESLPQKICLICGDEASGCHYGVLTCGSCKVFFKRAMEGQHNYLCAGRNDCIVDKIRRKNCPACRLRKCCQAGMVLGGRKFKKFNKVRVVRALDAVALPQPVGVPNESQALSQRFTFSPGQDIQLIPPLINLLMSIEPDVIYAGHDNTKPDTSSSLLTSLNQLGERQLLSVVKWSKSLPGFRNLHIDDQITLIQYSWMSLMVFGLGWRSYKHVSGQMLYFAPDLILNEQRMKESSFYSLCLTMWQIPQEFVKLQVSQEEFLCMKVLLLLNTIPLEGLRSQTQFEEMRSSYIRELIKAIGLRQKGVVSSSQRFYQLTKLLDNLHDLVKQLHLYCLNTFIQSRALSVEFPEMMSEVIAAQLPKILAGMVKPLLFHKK
In short: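 HEK293-PR-A-luc cells, pre-cultured 5 days in medium with 10% charcoal-stripped FBS, were seeded at 3,000 cells/well, rested 5 h at 37C, then exposed to compounds 16 h at 37C; luciferase read by ONE-Glo luminescence after 30 min.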

PGR (gene 5241) [16] = biological target: PGR (gene 5241) (UniProt P06401); test: TOX21_PR_LUC_Followup_Antagonist: Tox21 HEK293 Progesterone Receptor (PR) Antagonism Luciferase Follow-Up Assay (AID 2283938);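 also: curve fitted upward as signal gain over DMSO baseline despite antagonist label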
In short: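 Luciferase reporter in HEK293-PR-A-luc cells: 16 h compound treatment at 37C, ONE-Glo luminescence detection, DMSO as negative control and baseline.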

[17] = TOX21_PR_LUC_Followup_Antagonist_viability: Viability Assessment in the Tox21 HEK293 Progesterone Receptor (PR) Antagonism Luciferase Follow-Up Assay (AID 2283940)
In short: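 HEK293-PR-A-luc cells, precultured 5 days in assay medium with 10% charcoal-stripped FBS, were seeded at 3,000 cells/well, treated with compounds in DMSO for 16 h at 37C, and viability was read as cellular ATP by CellTiter-Glo luminescence.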

[18] = TOX21_PR_LUC_Followup_Agonist_viability: Viability Assessment in the Tox21 HEK293 Progesterone Receptor (PR) Agonism Luciferase Follow-Up Assay (AID 2283941);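 also: loss of signal means cytotoxicity so actives lower viability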
In short: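 HEK293-PR-A-luc cells, pre-cultured 5 days in 10% charcoal-stripped FBS, were seeded at 3,000 cells/well, rested 5 h at 37C, then given compound in DMSO for 16 h at 37C. Cellular ATP was read by CellTiter-Glo luminescence; signal loss indicates cytotoxicity.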

For `Nc1ccc2cc3ccc(N)cc3nc2c1`, the AC50 [1] was 968 nM (active) and 3.15 µM (active), the AC50 [2] was 2.62 µM (active) and 5.87 µM (active) and the AC50 [3] was 2.96 µM (active) and 4.81 µM (active). For the same compound, the AC50 [4] was 1.64 µM (active) and 3.71 µM (active), the AC50 [5] was 13.1 µM (active) and the AC50 (THRB (gene 7068)) was 32.4 µM (active) and 28.8 µM (active). The AC50 [6] was 19.5 µM (active), the outcome [6] was “inactive” and the AC50 [7] was 17.5 µM (active) and 7.59 µM (active).

With `CN(C)CCN(Cc1cccs1)c1ccccn1` the outcome [1] was “inactive”, the outcome [2] was “inactive” and the outcome [3] was “inactive”. For the same compound, the outcome [4] was “inactive”.

In the case of `Cc1ccc2nc(-c3ccc(N)cc3)sc2c1S(=O)(=O)O`, the outcome [1] is reported as “inactive”, the outcome [8] is reported as “inactive” and the outcome [9] is reported as “inactive”. For the same compound, the outcome [3] was “inactive” and the outcome [4] was “inactive”.

In the case of `Cc1cnc(C(=O)NCCc2ccc(S(=O)(=O)NC(=O)NC3CCCCC3)cc2)cn1`, the outcome [1] is reported as “inactive”, the outcome [2] is reported as “inactive” and the outcome [9] is reported as “inactive”. The outcome [3] was “inactive”, the outcome [10] was “inactive” and the outcome [11] was “inactive”. The outcome [12] was “inactive” and the outcome [13] was “inactive”.

In the case of `CN1[C@@H]2CCC[C@H]1CC(NC(=O)c1nn(C)c3ccccc13)C2` (stereo partly specified), the outcome [1] is reported as “inactive”, the outcome [8] is reported as “inactive” and the outcome [9] is reported as “inactive”. For the same compound, the outcome [10] was “inactive”.

With `CCn1cc(C(=O)O)c(=O)c2cc(F)c(N3CCNCC3)nc21` the outcome [8] was “inactive”, the outcome [2] was “inactive” and the outcome [3] was “inactive”. The outcome [4] was “inactive”.

For `CC(=O)OCC1=C(C(=O)O)N2C(=O)[C@@H](NC(=O)Cc3cccs3)[C@H]2SC1`, the outcome [8] was “inactive”, the outcome [2] was “inactive” and the outcome [3] was “inactive”. For the same compound, the outcome [10] was “inactive” and the outcome [4] was “inactive”.

In the case of `CC(=O)OCC(=O)[C@@]1(O)CC[C@H]2[C@@H]3CCC4=CC(=O)C=C[C@]4(C)[C@H]3[C@@H](O)C[C@@]21C`, the outcome [14] is reported as “inactive”, the AC50 (PGR (gene 5241) [15]) is reported as 2.28 µM (active) and the outcome (PGR (gene 5241) [16]) is reported as “inactive”. For the same compound, the outcome [17] was “inactive” and the outcome [18] was “inactive”.

In the case of `C=CS(=O)(=O)O`, the outcome [1] is reported as “inactive”, the outcome [9] is reported as “inactive” and the outcome [3] is reported as “inactive”. For the same compound, the outcome [10] was “inactive” and the outcome [4] was “inactive”.

For `COc1c(N2C[C@@H]3CCCN[C@@H]3C2)c(F)cc2c(=O)c(C(=O)O)cn(C3CC3)c12`, the outcome [1] was “inactive”, the outcome [2] was “inactive” and the outcome [3] was “inactive”. The outcome [4] was “inactive”.

With `CCOc1ccc(NC(=O)OC(C)C)cc1OCC` the outcome [1] was “inactive”, the outcome [8] was “inactive” and the outcome [9] was “inactive”. For the same compound, the outcome [3] was “inactive” and the outcome [4] was “inactive”.

In the case of `O=C(CCCCCCCCCCCCC1CCCC1)Nc1ccc(S(=O)(=O)c2ccc(NC(=O)CCCCCCCCCCCCC3CCCC3)cc2)cc1`, the outcome [1] is reported as “inactive”, the outcome [8] is reported as “inactive” and the outcome [9] is reported as “inactive”. The outcome [3] was “inactive” and the outcome [4] was “inactive”.

In the case of `C[C@H](CCCC(C)(C)O)[C@H]1CC[C@H]2[C@@H]3CC=C4C[C@@H](O)CC[C@]4(C)[C@H]3CC[C@]12C`, the outcome [1] is reported as “inactive”, the outcome [8] is reported as “inactive” and the outcome [4] is reported as “inactive”.
